{"source": "PubChem BioAssay", "data": [{"test": "MRP1 drug-resistance reversers in H69AR cells – cell-based, doxorubicin co-treatment, pilot screen (AID 601)", "conditions": "H69AR cells, CellTiter-Glo, 72 h; compound alone cytotoxicity; at 10 µM", "units": {"viability": "%"}, "values": [{"smiles": "CC1CCc2nn(CC(=O)NCc3ccc4c(c3)OCO4)cc2C1", "note": "(centres undefined)", "viability": 100}, {"smiles": "CCC(C)(C(=O)NC1CCCC1)N(Cc1cccs1)C(C)=O", "note": "(centres undefined)", "viability": 96.9}, {"smiles": "COc1ccc(CCNC(=O)c2cnn3ccccc23)c(OC)c1OC", "viability": 96.5}, {"smiles": "CC1CCCN(S(=O)(=O)c2coc(C(N)=O)c2)C1", "note": "(centres undefined)", "viability": 94.6}, {"smiles": "Cn1c(C(=O)NCC2CCCO2)cc2c(=O)n(C)c3ccccc3c21", "note": "(centres undefined)", "viability": 83.6}, {"smiles": "O=C(Nc1cnn(Cc2ccc(Cl)cc2Cl)c1)c1noc2c1CCCC2", "viability": 88.2}, {"smiles": "Clc1cccc(N2CCN(Cc3nc(-c4ccccc4)no3)CC2)c1", "viability": 91.3}, {"smiles": "COC(=O)C1=C(C)NC(C)=C(C(=O)OC)C1C1CC=CCC1", "note": "(centres undefined)", "viability": 100}, {"smiles": "Cc1nnc(SCC(=O)NCc2ccccc2)s1", "viability": 101}, {"smiles": "CC1=C(C(=O)Nc2ccc(F)cc2)C(c2cccc(C)c2)n2nc(CCCO)nc2N1", "note": "(centres undefined)", "viability": 94}, {"smiles": "CCOc1ccc(OCCCCN(C)C)cc1", "viability": 88.5}, {"smiles": "CCCC(=O)C1=C(N(C)c2ccccc2)CC(C)(C)C(C(=O)OC)C1=O", "note": "(centres undefined)", "viability": 94.4}, {"smiles": "CC1Cc2ccccc2N1C(=O)C12CCC(C)(C(=O)C1)C2(C)C", "note": "(centres undefined)", "viability": 82.1}, {"smiles": "CC1CN(c2ccc(Oc3ccccc3)cc2)c2nc3c(c(=O)n(CC(N)=O)c(=O)n3C)n2C1", "note": "(centres undefined)", "viability": 79.1}, {"smiles": "COc1ccc(N2CCN(C(c3ccccc3)c3sc4nc(C)nn4c3O)CC2)cc1", "note": "(centres undefined)", "viability": 90}, {"smiles": "O=C(CCn1c(=O)oc2ccccc21)NCc1ccco1", "viability": 91}, {"smiles": "COc1cccc(C2CC(c3ccc(C)cc3)n3nc(N)nc3N2)c1", "note": "(centres undefined)", "viability": 98.2}, {"smiles": "Cc1onc(-c2c(Cl)cccc2Cl)c1C(=O)NCC1CCCO1", "note": "(centres undefined)", "viability": 111}, {"smiles": "CC(=O)Nc1cccc(NC(=O)CSc2nn3c(=O)c(C)nnc3s2)c1", "viability": 90.8}]}]}
